Data from PubChem BioAssay (NCATS).
Inconclusive results are not listed. Where a call stands in place of a potency, no number is given. The source made the active and inactive calls. Calls come from the whole dose curve; as a rule, active = well fitted inhibition curve with a large enough effect; inconclusive = small, poorly fitted or top-dose-only effect; inactive = no such curve, though single readings can be large or run the other way. *1 amine or outer side, *2 acyl side, *3 side chain or, on linkers, in order; H or OH if unused. Where a SMILES comes first, the peptide text is derived from it. Bridges are numbered along the chain shown (N, C = ends). [ ]: non-standard residue; d: D form. The star is where a group is joined. pTerphenylCO(4''-OnC5H11) = CCCCCOc1ccc(-c2ccc(-c3ccc(C(=O)*)cc3)cc2)cc1; Orn(4R-OH,5R-OH) = O=C([C@H](C[C@@H](O)[C@@H](O)N[*:3])N[*:1])[*:2]; hTyr(3S-OH,4S-OH) = N[C@H](C(=O)O)[C@H](O)[C@@H](O)c1ccc(O)cc1; Pro(3S-OH,4S-Me) = C[C@H]1CN[C@H](C(=O)O)[C@H]1O; Hyp = O=C(O)[C@@H]1C[C@@H](O)CN1

Experiment: Primary fluorescence-based thiol-reactive (MSTI) qHTS assay for identification of artifact compounds. (AID 1845221); note: nearly all actives have a fitted effect of over 65% in size
Settings: MSTI thiol-reactivity probe, 1 h; series mostly up to 53.8 µM
Method in brief: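 qHTS titration of compound; 4 uM MSTI, PBS pH 7.4, 2% DMSO; 1 h RT, dark; fluorescence 525/598 nm; normalized to Acetyl-MSTI and MSTI; 4-parameter Hill fit.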
Potency is the fitted concentration of half-maximal effect.

| Compound | Potency |
| --- | --- |
| C=C1CCC[C@]2(C)CC/C(=C(/CO)C(=O)OC)C[C@@H]12 | inactive |
| CC(C)C[C@@H]1NC(=O)[C@@H]2C[C@@]34C[C@@H]5[C@@]6(C)CCCC(C)(C)C6CC[C@@]5(C)N(c5ccccc53)[C@H]4N2C1=O (stereo partly specified) | inactive |
| COc1cc(F)c(F)c(Nc2ccc(I)cc2F)c1NS(=O)(=O)C1(CC(O)CO)CC1 (stereo unspecified) | inactive |
| CCC1C(=O)N(C)c2cnc(Nc3ccc(C(=O)NC4CCN(C)CC4)cc3OC)nc2N1C1CCCC1 (stereo unspecified) | inactive |
| N#Cc1ccc(Nc2nc(-c3ccc(O)cc3O)cs2)cc1C(F)(F)F | 2.99 µM (active) |
| C=C(NC(=O)C(=C)NC(=O)c1csc(C2=NC3c4csc(n4)C4NC(=O)c5csc(n5)C(C(C)(O)C(C)O)NC(=O)C5CSC(=N5)/C(=C/C)NC(=O)C(C(C)O)NC(=O)c5csc(n5)C3(CC2)NC(=O)C(C)NC(=O)C(=C)NC(=O)C(C)NC(=O)C(C(C)CC)NC2C=Cc3c(C(C)O)cc(nc3C2O)C(=O)OC4C)n1)C(N)=O (stereo unspecified) | inactive |
| CN(C)C(CCOc1cccc2ccccc12)c1ccccc1 (stereo unspecified) | inactive |
| CN1CCC(c2cn(C)c3ccc(OS(=O)(=O)c4c(F)cccc4F)cc23)CC1 | inactive |
| CC[C@H]1OC(=O)[C@H](C)[C@@H](O[C@H]2C[C@@](C)(OC)[C@@H](O)[C@H](C)O2)[C@H](C)[C@@H](O[C@H]2O[C@H](C)C[C@H](N(C)C)[C@H]2O)[C@](C)(O)C[C@@H](C)C(=O)[C@H](C)[C@@H](O)[C@]1(C)O | inactive |
| COc1ccc2[nH]c(=O)c3c(c2c1)OC(C)(C)C=C3 | inactive |
| CC(C)(C)Oc1ccc(OCC2Cc3ccccc3CN2C(=O)c2cccc3ccccc23)cc1 (stereo unspecified) | inactive |
| Cn1ncc(Cl)c1-c1cc(C(=O)N[C@H](CN)Cc2ccc(F)c(F)c2)oc1Cl | inactive |
| C=C1/C(=C/C=C2\CCC[C@]3(C)[C@@H]([C@H](C)/C=C/[C@H](O)C4CC4)CC[C@@H]23)C[C@@H](O)C[C@@H]1O | inactive |
| Cc1c(Cl)cccc1S(=O)(=O)Nc1nc(NCCc2ccccc2)nc2c1CN(Cc1ccccc1)CC2 | inactive |
| O=c1cc(NCCCN[C@@H]2CCOc3c(Br)cc(Br)cc32)[nH]c2ccsc12 | inactive |
| COCC(c1ccc(C(F)(F)F)cc1)N1CCN(C2(C)CCN(C(=O)c3c(C)ncnc3C)CC2)CC1C (stereo unspecified) | inactive |
| Cc1cc(-c2cnc(N)c3c(-c4ccc5scnc5c4)csc23)n(C)n1 | inactive |
| Cc1cc2c(F)c(Oc3ncnn4cc(OCC(C)OC(=O)C(C)N)c(C)c34)ccc2[nH]1 (stereo unspecified) | inactive |
| C=C1/C(=C/C=C2\CCC[C@@]3(C)C2CCC3[C@H](C)/C=C/[C@@H](O)C2CC2)C[C@@H](O)C[C@@H]1O (stereo partly specified) | inactive |
| CCC/C=C/c1cc2c(C=O)c(O)c(CC=C(C)C)cc2o1 | 23.8 µM (active) |
| COc1cc(/C=C/C(=O)NCCn2c(C(F)(F)F)cc3ccccc32)cc(OC)c1OC | inactive |
| CCN(CC)CCCS(=O)(=O)N[C@H](CCc1ccccc1)c1nc(Cc2ccc(Br)cc2)no1 | inactive |
| NC(=O)c1cnc(N[C@@H]2CCCC[C@H]2N)nc1Nc1cccc(-n2nccn2)c1 | inactive |
| CC#CCn1c(N2CCCC(N)C2)nc2c1c(=O)n(Cc1nc(C)c3ccccc3n1)c(=O)n2C (stereo unspecified) | inactive |
| CCCCCOc1ccc(-c2ccc(-c3ccc(C(=O)N[C@H]4C[C@@H](O)[C@@H](O)NC(=O)[C@@H]5[C@@H](O)[C@@H](C)CN5C(=O)[C@H]([C@@H](C)O)NC(=O)[C@H]([C@H](O)[C@@H](O)c5ccc(O)cc5)NC(=O)[C@@H]5C[C@@H](O)CN5C(=O)[C@H]([C@@H](C)O)NC4=O)cc3)cc2)cc1 ({pTerphenylCO(4''-OnC5H11)}-[Orn(4R-OH,5R-OH)]T[Hyp][hTyr(3S-OH,4S-OH)]T[Pro(3S-OH,4S-Me)]; lactam 1-C) | inactive |
| C=CC(C)(O)CC[C@@H]1[C@@]2(C)CCCC(C)(C)C2CC[C@@]1(C)O (stereo partly specified) | inactive |
